Among the data in PubChem BioAssay (NCI) are growth values, retold here.

Each structure is given as a SMILES string. This is part of a sample that, as a whole, favours compounds with a hit. Of some 83,000 tested, about 20% had one in any assay.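 Percent growth is the endpoint: 0 to 100 indicates growth inhibition (40 means 60% inhibition), 0 means no net growth, and negative values indicate cell death.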 Values without a mark were called inactive. Calls of active or inactive are those of the source. Rule for the calls: active = growth percent below 10; inactive = the rest.

Among the test systems are DU-145 prostate; K-562 leukemia; MALME-3M melanoma; MDA-MB-231 breast; RXF 393 renal; SF-268 CNS; SF-295 CNS; SF-539 CNS; UACC-257 melanoma; M14 melanoma; HT29 colon; SNB-19 CNS; U251 CNS; SK-MEL-5 melanoma; UACC-62 melanoma; LOX IMVI melanoma; SK-MEL-28 melanoma; SNB-75 CNS; PC-3 prostate.
What all share (test): NCI-60 one-dose screen, 48 h (100 = growth as untreated, 0 = no growth, -100 = all killed)
Common to all, as to details: 10 µM unless noted

Take `CCOC(=O)c1nn(-c2ccc(S(N)(=O)=O)cc2)c2nc(C)cc(=O)n12`: the growth is 108% in the assay on DU-145 prostate; 102% in the assay with K-562 leukemia; 106% in the assay on MALME-3M melanoma; 102% in the assay on MDA-MB-231 breast; 104% with RXF 393 renal; 103% with SF-268 CNS. Also, the growth with SF-295 CNS is 103%; in the assay on SF-539 CNS, 97.8%; in the assay on UACC-257 melanoma, 112%; with M14 melanoma, 104%; with HT29 colon, 109%; with SNB-19 CNS it was 98.8%. Also, the growth in the assay on U251 CNS is 99%; with SK-MEL-5 melanoma it was 106%; in the assay on UACC-62 melanoma it was 99.6%; with LOX IMVI melanoma, 96.2%; with SK-MEL-28 melanoma, 119%.

For `CC/C=C\C[C@H](O)C/C=C1/C(=O)C=C[C@@H]1C/C=C\CCCC(=O)N(C)C`, the growth with DU-145 prostate is 16.4%; in the assay on K-562 leukemia, 5.58% (active); in the assay with MALME-3M melanoma, 8.29% (active); with MDA-MB-231 breast, 18.3%; with RXF 393 renal, -65.1% (active); in the assay with SF-268 CNS it was 16.6%. Moreover, the growth in the assay with SF-295 CNS is -1.42% (active); with SF-539 CNS, 14.7%; in the assay on UACC-257 melanoma, -9.75% (active); in the assay with M14 melanoma it was 5.92% (active); with SNB-75 CNS, 72.2%; with SNB-19 CNS, 27.1%. Also, the growth was -31% (active) in the assay with U251 CNS; 2.37% (active) in the assay on PC-3 prostate; -88.6% (active) with SK-MEL-5 melanoma; -31.6% (active) with UACC-62 melanoma; -84.3% (active) in the assay on LOX IMVI melanoma; 21.5% in the assay on SK-MEL-28 melanoma.

On to `CN1C(=O)/C(=C\c2nc([P+](c3ccccc3)(c3ccccc3)c3ccccc3)c(N3CCOCC3)o2)SC1=S`, for which the growth in the assay with DU-145 prostate was 100%; with K-562 leukemia, 17.2%; with MALME-3M melanoma, -10.8% (active); with MDA-MB-231 breast, 54.8%; in the assay with RXF 393 renal, 98.1%; with SF-268 CNS, 97.3%. Also, the growth with SF-295 CNS is 103%; in the assay on SF-539 CNS, 63%; in the assay with UACC-257 melanoma it was 61.1%; with M14 melanoma, 47%; with HT29 colon, 98.3%; in the assay with SNB-19 CNS, 12.5%. Besides, the growth was 66.2% in the assay with U251 CNS; 46.1% in the assay with PC-3 prostate; 78.4% in the assay on SK-MEL-5 melanoma; -3.31% (active) in the assay with UACC-62 melanoma; 86.1% in the assay with LOX IMVI melanoma; 11% in the assay on SK-MEL-28 melanoma.

As for `N#Cc1c(-c2ccc(Cl)cc2)nc(NN2C(=O)c3ccccc3C2=O)nc1N1CCOCC1`, the growth with DU-145 prostate is 107%; in the assay with K-562 leukemia it was 97%; in the assay with MALME-3M melanoma, 109%; in the assay on MDA-MB-231 breast, 105%; in the assay on RXF 393 renal, 107%; in the assay on SF-268 CNS it was 99.3%. For the same compound, the growth in the assay on SF-295 CNS is 101%; in the assay on SF-539 CNS it was 101%; in the assay on UACC-257 melanoma, 108%; with M14 melanoma it was 101%; in the assay on SNB-75 CNS it was 84.6%; in the assay on SNB-19 CNS, 94.1%. For the same compound, the growth is 106% in the assay on U251 CNS; 110% with PC-3 prostate; 101% with SK-MEL-5 melanoma; 101% with UACC-62 melanoma; 102% in the assay on LOX IMVI melanoma; 117% in the assay with SK-MEL-28 melanoma.

Take `Nc1ncnc2c1N=C(c1ccc(Br)cc1)CC(c1cccc(Nc3ccnc4cc(C(F)(F)F)ccc34)c1)N2` (configuration not stated): the growth was 85.6% in the assay on DU-145 prostate; 23% in the assay with K-562 leukemia; 76.8% with MALME-3M melanoma; 55.9% in the assay with MDA-MB-231 breast; 38.5% with RXF 393 renal; 55.5% in the assay on SF-268 CNS. Further, the growth with SF-295 CNS was 52.2%; in the assay with SF-539 CNS it was 70.8%; with UACC-257 melanoma, 66.6%; in the assay on M14 melanoma, 60.1%; in the assay on HT29 colon, 26.4%; in the assay with SNB-75 CNS it was 66.2%. Moreover, the growth with SNB-19 CNS is 70.6%; with U251 CNS, 51%; in the assay with PC-3 prostate, 39%; with SK-MEL-5 melanoma, 49.5%; with UACC-62 melanoma, 74.3%; with LOX IMVI melanoma, 63.3%. In addition, the growth in the assay with SK-MEL-28 melanoma is 72.2%.

On to `C#CCOc1ccc2ncnc(Nc3ccc(NC(=O)C=C)cc3)c2c1`, for which the growth in the assay with DU-145 prostate was -29.8% (active); in the assay with K-562 leukemia it was -35.7% (active); with MALME-3M melanoma, -74.4% (active); in the assay on MDA-MB-231 breast it was -71.7% (active); in the assay on RXF 393 renal it was -80.6% (active); with SF-268 CNS, 6.18% (active). Moreover, the growth in the assay with SF-295 CNS is 83.2%; in the assay on SF-539 CNS, -10.4% (active); in the assay with UACC-257 melanoma it was -26.3% (active); in the assay on M14 melanoma, -52.4% (active); with HT29 colon, -34.9% (active); in the assay with SNB-75 CNS, 70%. Also, the growth in the assay with SNB-19 CNS was 17.6%; with U251 CNS, -22.9% (active); in the assay on PC-3 prostate, 3.24% (active); with SK-MEL-5 melanoma, 13.1%; in the assay with UACC-62 melanoma it was -68.7% (active); in the assay with LOX IMVI melanoma, -82.6% (active). Besides, the growth in the assay on SK-MEL-28 melanoma was 2.36% (active).

In the case of `COC(=O)[C@]12CCC(C)(C)C[C@H]1[C@H]1/C(=N/OCCc3nn[nH]n3)C[C@@H]3[C@@]4(C)CC[C@H](OC(C)=O)C(C)(C)[C@@H]4CC[C@@]3(C)[C@]1(C)CC2`, the growth with DU-145 prostate was 53.8%; in the assay with K-562 leukemia it was 24.5%; with MALME-3M melanoma it was 40.4%; in the assay with MDA-MB-231 breast it was 48.5%; with RXF 393 renal, 70.1%; with SF-268 CNS it was 45.5%. Besides, the growth is 25% with SF-295 CNS; 44.7% in the assay with SF-539 CNS; 16.5% with UACC-257 melanoma; 48.4% in the assay with M14 melanoma; 43.1% with HT29 colon; 43% with SNB-75 CNS. Further, the growth is 34% in the assay with SNB-19 CNS; 36.3% in the assay with U251 CNS; 26.7% in the assay on PC-3 prostate; -45% (active) with SK-MEL-5 melanoma; 13.2% in the assay with UACC-62 melanoma; 19.8% in the assay on LOX IMVI melanoma. Also, in the assay on SK-MEL-28 melanoma, the growth is 41.9%.

In the case of `O=C1C(Cl)=C(Nc2ccc(S(=O)(=O)N3CCOCC3)cc2)C(=O)c2ccccc21`, the growth with DU-145 prostate was 101%; in the assay with K-562 leukemia it was 6.71% (active); in the assay on MALME-3M melanoma, 71.6%; in the assay on MDA-MB-231 breast, 31.3%; in the assay with RXF 393 renal, 56.4%; with SF-268 CNS, 78.3%. Further, the growth is 99.7% in the assay with SF-295 CNS; 2.06% (active) with SF-539 CNS; 66.4% in the assay on UACC-257 melanoma; 44.2% in the assay with M14 melanoma; 49.2% with HT29 colon; 71.3% in the assay on SNB-75 CNS. In addition, the growth with SNB-19 CNS was 96.9%; in the assay on U251 CNS, 44.6%; in the assay on PC-3 prostate, 46%; in the assay on SK-MEL-5 melanoma it was 86.8%; in the assay with UACC-62 melanoma, 29.7%; in the assay with LOX IMVI melanoma, 35.3%. The growth in the assay on SK-MEL-28 melanoma was 47.5%.
